Hits are enriched below; roughly 5.7% of the tested compounds scored in any of these assays.
DAX1 inh-1: blocks DAX1 repression of SF-1 activated StAR promoter. inhibition, % at 6.8 µM. 1.1% of 370,000 active. HEK293T StAR-luciferase reporter, SF-1/DAX-1 repression relief. AID 652010;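 active means inhibition above the mean over all tested compounds plus 3 SD, cut at about 3.6% in these data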;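 further: 0% = DAX-1 cells with DMSO and 100% = cells lacking DAX-1 with DMSO; higher inhibition means more luminescence from relief of DAX-1 repression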
ssDAF-12 act: activators of S. stercoralis DAF-12 nuclear receptor | HEK293 ssDAF-12/GRIP1 lit1-tk-luc reporter, luminescence; % of 3 µM dafachronic acid response | activation, % at 6.8 µM | 1% of 370,000 active | AID 652126;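 active means activation above the mean over all tested compounds plus 3 SD, cut at about 0.9% in these data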;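 further: 0% = DMSO-only wells and 100% = 3 µM delta7-dafachronic acid wells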
DAX1 inh-2: NR0B1 (DAX1) inhibition | P51843 | HEK293 Gal4-DAX1 luciferase reporter, luminescence | inhibition, % at 6.75 µM | 0.99% of 340,000 active;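 active means inhibition above the mean over all tested compounds plus 3 SD, cut at about 4.2% in these data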;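 further: 0% = DAX1-transfected cells with DMSO and 100% = empty-vector control cells with DMSO; inhibition shows as a rise in luminescence from relieved DAX1 repression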
hcDAF12 agonist: activators of H. contortus DAF-12 nuclear receptor; 1.4% of 370,000 active; activation, % at 6.8 µM; HEK293 hcDAF-12 lit1-tk-luc reporter, luminescence; 0% DMSO, 100% Δ7-dafachronic acid; AID 652067;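 active means activation above the mean of all tested compounds plus 3 SD, cut at about 5.5% in these data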;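 further: 100% = response to 3 µM Δ7-dafachronic acid high control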
AHR act: human AHR activation; 2.5% of 320,000 active; activation, % at 5 µM; P35869; AHR-responsive luciferase reporter cells, luminescence; AID 2796; in the data active means activation above about 47%;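 further: 0% = vehicle wells and 100% = reference agonist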
Target sequence (P35869 whole entry, looked up): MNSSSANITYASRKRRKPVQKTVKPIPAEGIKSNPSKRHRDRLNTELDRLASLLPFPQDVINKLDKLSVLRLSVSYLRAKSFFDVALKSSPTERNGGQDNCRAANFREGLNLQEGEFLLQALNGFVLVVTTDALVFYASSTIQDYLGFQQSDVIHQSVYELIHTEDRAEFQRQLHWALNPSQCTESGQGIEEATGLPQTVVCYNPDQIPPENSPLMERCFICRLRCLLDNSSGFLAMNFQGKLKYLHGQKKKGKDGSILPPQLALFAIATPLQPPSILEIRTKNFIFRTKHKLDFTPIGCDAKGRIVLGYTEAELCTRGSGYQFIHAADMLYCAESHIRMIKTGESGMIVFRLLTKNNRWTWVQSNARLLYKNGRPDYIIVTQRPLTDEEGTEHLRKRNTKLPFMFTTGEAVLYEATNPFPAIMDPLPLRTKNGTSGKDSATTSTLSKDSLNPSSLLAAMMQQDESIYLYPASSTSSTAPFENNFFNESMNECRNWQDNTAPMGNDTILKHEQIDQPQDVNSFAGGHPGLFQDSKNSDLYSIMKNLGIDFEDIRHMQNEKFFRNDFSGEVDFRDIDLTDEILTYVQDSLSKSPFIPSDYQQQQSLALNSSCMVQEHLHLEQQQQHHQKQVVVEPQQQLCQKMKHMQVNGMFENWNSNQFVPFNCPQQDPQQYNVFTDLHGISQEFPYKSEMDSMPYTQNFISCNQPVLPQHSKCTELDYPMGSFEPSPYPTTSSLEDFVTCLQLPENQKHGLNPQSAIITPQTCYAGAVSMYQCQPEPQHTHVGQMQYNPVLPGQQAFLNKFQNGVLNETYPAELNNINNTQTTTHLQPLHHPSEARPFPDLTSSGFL
hgDAF-12 ag: hgDAF-12 agonism, primary luciferase screen. HEK293 GAL4-hgDAF12 UAS-luciferase reporter, agonist luminescence; normalized to butyrate control. activation, % at 6.8 µM. 1.8% of 370,000 active. AID 687014;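 active means activation above a cutoff set at the mean of all screened compounds plus 3 SD, cut at about 10% in these data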;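 further: 0% = DMSO wells and 100% = sodium butyrate wells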
* = called active by the depositor; · = no result given.

SMILES | DAX1 inh-1 | ssDAF-12 act | DAX1 inh-2 | hcDAF12 agonist | AHR act | hgDAF-12 ag
O=C(Nc1ccccc1O)c1cc2cc(Br)ccc2oc1=O | 0 | 1.1* | 2 | 2 | 12 | 7
CCc1ccc(/C(C)=N/NC(=O)CNC(=O)/C=C/c2ccco2)cc1 | · | · | 0 | · | 3 | ·
CS(=O)(=O)N(CC(O)Cn1c2ccccc2c2ccccc21)c1ccccc1 (centres undefined) | 0 | -2 | 0 | -2 | 12 | 0
O=C(NC(=S)Nc1ccccc1N1CCCCC1)c1ccc(F)cc1Cl | 1 | -1 | -1 | 0 | 6 | 2
O=C(Nc1ccccc1)N1CCCC(c2nc(-c3cccs3)no2)C1 (centres undefined) | · | · | 0 | · | 70* | ·
O=C(Cn1cc(Cl)c([N+](=O)[O-])n1)NCCC1=CCCCC1 | 0 | -1 | -2 | -1 | 1 | 0
Cc1ccccc1NC(=O)N1CCCC(c2nc(-c3ccc(C(C)C)cc3)no2)C1 (centres undefined) | 0 | 0 | -4 | 5 | -12 | 11*
CCOC(=O)c1ccc(NC(=O)C2CCCN(c3cnccn3)C2)cc1 (centres undefined) | 0 | -1 | 0 | 1 | 63* | 3
Cc1ccc(NC(=O)CC2S/C(=N/c3nccs3)N(C)C2=O)cc1C (centres undefined) | -1 | -1 | 1 | -1 | 53* | -1
O=[N+]([O-])c1ccc(C(O)CSC(=S)N2CCCCC2)cc1 (centres undefined) | 0 | 0 | 5.4* | 1 | 1 | 7
CCCCOC(=O)c1nnc(-c2ccccc2)o1 | 0 | -2 | 5.1* | 0 | 3 | -2
O=C(N/N=C/c1ccccc1)c1cc(-c2ccc3c(c2)OCO3)n[nH]1 | 1 | -1 | 1 | -2 | 88* | 3
O=C(NCCc1ccccc1Cl)[C@@H]1CCCN1C(=O)[C@@H](NC(=O)N1CCOCC1)C1CCCCC1 | 0 | 0 | · | 0 | · | 2
Cc1ccccc1NC(=O)Nc1ccc2c(c1)OCO2 | 3 | 0 | 1 | 0 | 68* | 8
CC(=O)OCCN1c2ccccc2Sc2cnccc21 | 0 | -1 | 0 | -2 | · | 11*
O=C1c2ccccc2C(=O)N1c1cccc(-c2csc(Nc3ccc4c(c3)OCO4)n2)c1 | · | · | · | · | 8 | ·
O=C(N/N=C/c1cccc(O)c1)c1cc(-c2ccc3c(c2)OCO3)n[nH]1 | 1 | 0 | -2 | 3 | 117* | 6
COc1ccc(OC)c(/C=N/NC(=O)c2cc3c(OC)cccc3[nH]2)c1 | 0 | -1 | -1 | 0 | 23 | 0
Cc1ccc(S(=O)(=O)Nc2nc3ccccc3nc2NCc2ccco2)cc1 | 3 | 1.4* | 1 | 6 | 17 | 6
O=C1c2cc(O)cc(O)c2C(=O)c2c1cc(O)c([C@@H](CO)CCO)c2O | 2 | 0 | 2 | 6.1* | 15 | 3
Clc1ccccc1-c1csc(Nc2cccnc2)n1 | 0 | 0 | 0 | 4 | 68* | 4
Nc1ccc(N=Nc2ccc(O)cc2)c(N)n1 | -2 | 0 | -2 | 0 | · | 1
O=C(COc1ccc(F)cc1)Nc1cc(Cl)ccc1-n1cncn1 | 1 | -1 | -1 | 1 | 19 | 1
COC(=O)c1ccc2c(c1)C(NC(C)=O)CCc1cc(OC)c(OC)c(OC)c1-2 (centres undefined) | 4.3* | 0 | 1 | -1 | · | -4
COc1ccc(CC(=O)Nc2cc(S(=O)(=O)Nc3ccc(OC)cc3)ccc2OC)cc1 | -3 | -2 | -1 | -1 | 5 | -2
SMILES | DAX1 inh-1 | ssDAF-12 act | DAX1 inh-2 | hcDAF12 agonist | AHR act | hgDAF-12 ag
N#Cc1ccccc1OCC(=O)OCC(=O)c1c[nH]c2ccccc12 | 4.1* | 0 | 0 | 2 | 18 | 2
O=C(c1ccc(Br)s1)N1CCc2ccccc2C1 | 3.9* | -1 | 2 | 2 | -3 | 2
O=C(COc1ccccc1C(=O)c1cnn(-c2ccccc2)c1)Nc1ccc2ccccc2c1 | 2 | 1.3* | 1 | 3 | 16 | 11*
COCCNC(=O)CN1C(=O)/C(=C/c2ccccc2)Oc2ccc(C(C)(C)C)cc21 | 0 | -1 | 0 | -1 | 3 | 0
CCOC(=O)Cc1csc(NC(=O)CSc2nc(N)c3c(C)c(C)sc3n2)n1 | -2 | -2 | 0 | -4 | 0 | -5
CCc1nc2ccc(C(=O)N3CCN(C)CC3)cn2c1N(CCC(C)C)CCN(C)C | 0 | -1 | · | 0 | · | -2
Cc1noc(C)c1C(=O)N(C)C[C@@H]1OCc2ccccc2-c2c(n(C)c3ccccc23)C(=O)N([C@H](C)CO)C[C@H]1C | -1 | -1 | 2 | -2 | · | 1
COc1cc2ccccc2cc1C(=O)NCc1ccncc1 | 1 | -1 | 1 | -1 | 50* | 1
Cc1csc(NC(=O)c2ccco2)n1 | 1 | 1.0* | 1 | 1 | 15 | 5
Cc1c(C(=O)N2CCOCC2)sc2ncnc(N3CCc4ccccc4C3)c12 | -1 | -1 | 0 | 0 | 28 | 0
CCN(CC)c1ccc(/C=N\NC(=O)c2cccc3cc[nH]c23)cc1 | -1 | -1 | -1 | 0 | 33 | 8
Cc1cccc(-c2noc(C3CCCCC3)n2)c1 | 1 | 0 | -1 | 1 | 9 | 3
CC(C)NS(=O)(=O)c1ccc(OCC(=O)Nc2ccc(F)cc2F)cc1 | · | · | 0 | · | 1 | ·
COc1ccc(C=NNc2ccc([N+](=O)[O-])cn2)cc1 | 3 | 0 | 2 | 2 | · | 11*
COc1cc(SC)ccc1C(=O)Nc1ccc(Br)cn1 | 1 | 0 | 1 | 4 | 0 | 6
N#Cc1c(N)nc2c(c1N)CC(=O)N2c1ccc(Cl)cc1 | · | · | 1 | · | 89* | ·
CC1CC(C)CN(S(=O)(=O)c2ccc3oc(=O)ccc3c2)C1 (centres undefined) | 0 | -1 | 1 | -1 | -3 | 0
CCc1ccc(Nc2ncc3c(n2)CC(C)CC3=O)cc1 (centres undefined) | 3.8* | 0 | 1 | 1 | 6 | 10
Cc1[nH]c(C)c(S(=O)(=O)N2CCN(c3cccc(Cl)c3)CC2)c1C(=O)N1CCCC1 | 0 | -1 | 1 | -1 | 50* | 0
c1ccc(-c2nnc(-c3ccncc3)o2)cc1 | 1 | -1 | 0 | 2 | 1 | 3
CCC(/C=C1\Sc2ccc(OC)cc2N1CC)=C\c1sc2ccc(OC)cc2[n+]1CCCS(=O)(=O)[O-] | 0 | 5.6* | 0 | -1 | 0 | 0
C/C(=N\NC(=O)COc1ccc(C(C)(C)C)cc1)c1ccc(-n2ccnc2)cc1 | 2 | -1 | 0 | 1 | 73* | 6
c1ccc(-c2cccc(-c3ccccc3)n2)cc1 | 0 | -2 | 2 | -2 | 11 | 0
CC1CCCC(C)N1CCCNC(=O)c1ccc2nc(N3CCOCC3)sc2c1 (centres undefined) | 0 | -1 | 1 | -2 | 7 | 0
O=c1c2oc3nc4c(cc3c2ncn1CCCc1ccccc1)CCCC4 | 1 | -1 | 2 | 0 | 11 | 2
COCCNCC(=O)Nc1ccc(C)c(S(=O)(=O)N2CCCCC2)c1 | 1 | -1 | 4.3* | 0 | 3 | -2
O=C(NCCNC(=O)c1ccc(-c2ccc(Cl)c(Cl)c2)o1)c1cnccn1 | 0 | -1 | 0 | 0 | 10 | 0
O=C(CSc1nnc(-c2ccc(Cl)cc2)n1Cc1ccco1)c1cccs1 | 0 | 0 | 0 | 4 | 87* | 2
